Screens from PubChem BioAssay.
Shown are actives, neighbours in structure and some others; about 3.2% of the full set was active somewhere.
Sm TGR block: qHTS Assay for the Inhibitors of Schistosoma Mansoni Peroxiredoxins; Potency, µM (doses to about 114 µM), actives largely listed as inhibitors; Schistosoma mansoni thioredoxin glutathione reductase (TGR), Q962Y6; purified TGR, DTNB reduction, TNB absorbance 405 nm; AID 485364, 2010; hit rate 3% among 360,000; further: nearly all actives have a fitted effect of over 60% in size
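TGR 20 nM + NADPH 100 uM (dispensed conc.), cpd preinc 15 min RT; start with NADPH (500 uM addition) then DTNB (15 mM addition). Kinetic TNB absorbance, 405 nm filter. Four-parameter Hill fit across titration.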
LmPK inh: qHTS Assay for Inhibitors of Leishmania Mexicana Pyruvate Kinase (LmPK). purified LmPK, Kinase-Glo ATP luminescence, 1 h. hit rate 0.37% among 290,000. Potency, µM (highest dose often 57.5 µM), actives largely listed as inhibitors. Q27686
Target sequence (Q27686 whole entry, looked up): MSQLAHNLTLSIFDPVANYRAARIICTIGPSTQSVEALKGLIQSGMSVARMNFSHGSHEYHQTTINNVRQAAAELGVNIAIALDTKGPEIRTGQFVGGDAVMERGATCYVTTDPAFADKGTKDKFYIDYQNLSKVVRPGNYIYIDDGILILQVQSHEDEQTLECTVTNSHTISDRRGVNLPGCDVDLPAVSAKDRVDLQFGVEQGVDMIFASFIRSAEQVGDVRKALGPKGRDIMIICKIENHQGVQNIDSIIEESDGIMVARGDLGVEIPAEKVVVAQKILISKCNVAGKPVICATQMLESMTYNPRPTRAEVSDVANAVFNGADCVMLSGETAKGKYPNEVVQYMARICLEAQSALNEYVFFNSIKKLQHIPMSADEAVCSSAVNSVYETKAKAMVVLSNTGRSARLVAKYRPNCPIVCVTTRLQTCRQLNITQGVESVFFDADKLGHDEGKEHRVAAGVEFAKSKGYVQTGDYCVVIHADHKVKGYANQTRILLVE
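Pyruvate kinase activity monitored as ATP production (luciferase luminescence). Conditions: 0.1 nM enzyme, 0.5 mM PEP, 0.1 mM ADP, 1 h, RT; normalized against uninhibited and no-enzyme wells.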
TbPYK inhibitor: qHTS of Trypanosoma Brucei Inhibitors; pyruvate kinase (Trypanosoma brucei), Q57TT1; TbPYK enzyme, Kinase-Glo Plus ATP luminescence, 45 min; Potency, µM (doses to about 76.8 µM), hits mostly inhibitors; hit rate 0.12% among 410,000; further: nearly all actives have a fitted effect of over 50% in size
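Readout: single end-point luminescence (Kinase-Glo Plus, 10 min). Reaction conditions were TbPYK/substrate plus 130 uM ADP, 45 min at RT, pH 7.2 TEA buffer. No-enzyme wells served as controls, and data were normalized before concentration-response fitting.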
RE007 growth inh: qHTS Assay for Inhibitors of the HIV-1 protein Vpr; S. pombe RE007 Vpr strain, BacTiter-Glo ATP luminescence, 24 h; Potency, µM (highest dose often 92.2 µM), usual class: inhibitors; hit rate 0.21% among 360,000; AID 651644, 2012; active means well fitted falling curve with a large enough effect; inconclusive means small, poorly fitted or top-dose-only effect; inactive means no such curve, though single readings can be large or run the other way; further: nearly all actives have a fitted effect of over 50% in size
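Fission yeast RE007 carrying one integrated HIV-1 vpr copy, seeded at OD 0.01 in PMG+AL medium with 23 nL pinned compound. Grown 24 h at 30 degrees; viability read by BacTiter-Glo luminescence after 5 min.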
AMA1-RON2 inh: qHTS for Inhibitors of AMA1-RON; Towards Development of Antimalarial Drug Lead: Primary Screen; AlphaScreen AMA1-biotinylated RON2 peptide binding; Potency, µM (titrated, usually from 58.2 µM), most hits filed as inhibitors; hit rate 0.2% among 360,000; further: nearly all actives have a fitted effect of over 45% in size
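AMA1 (3D7) with his tag at 25 nM final met compounds first, then biotinylated RON2 peptide at 25 nM; detection used donor plus acceptor beads, 10 µg/mL apiece, read by AlphaScreen after 30 min at room temperature.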
A number is an active result; . = inactive; ? = inconclusive; / = no result shown; [ ] = another dose, or the depositor's remark. Unless noted, the call rests on the fitted dose curve; in most records, active means well fitted curve in the direction sought with a large enough effect; inconclusive means small, poorly fitted or top-dose-only effect, or another doubt; inactive means no such curve, though single readings can be large; an effect the other way counts as inactive or inconclusive.

SMILES	Sm TGR block	LmPK inh	TbPYK inhibitor	RE007 growth inh	AMA1-RON2 inh
Cc1nc2ccccn2c1C(=O)N/N=C/c1ccc([N+](=O)[O-])cc1	.	.	.	.	.
O=C(Cn1ncc2c3ccccc3n(Cc3cccc(Cl)c3)c2c1=O)NCCCN1CCCCC1	.	/	.	/	/
Cc1ccc(N2C(=O)[C@@H]3[C@H](C2=O)[C@H]2C=C(C(=O)c4ccccc4)C=CN2[C@@H]3C(=O)c2ccc(Cl)cc2)cc1	40µM	.	.	.	.
Cc1ccc(CN(C(=O)c2ccccc2C)C2CCS(=O)(=O)C2)o1 (stereo not drawn)	.	.	.	.	.
O=C1CCCC(=O)N1c1ccc(O)cc1	.	.	.	.	.
O=C(NCc1ccco1)/C(=C/c1ccco1)NC(=O)c1ccco1	25µM	.	.	.	.
CCOP(=O)(OCC)C(NC(=O)c1cc([N+](=O)[O-])cc([N+](=O)[O-])c1)C(F)(F)F (stereo not drawn)	12.6µM	.	.	.	.
OCC1(O)OC[C@@H](O)[C@H](O)[C@@H]1O (stereo partly drawn)	/	/	.	/	/
Cc1onc(-c2c(F)cccc2Cl)c1C(=O)Nc1cccc(S(=O)(=O)NCc2ccco2)c1	28µM	.[11.5 µM]	.	.	.
COc1ccccc1NC(=O)c1ccc(NC(=O)CSc2nnnn2C)cc1	5.6µM	.	.	.	.
O=C(CCO)c1ccc(O)cc1	18µM	.	.	.	?
COc1cccc(CN(Cc2ccco2)C(c2ccc(F)cc2)c2nnnn2C(C)(C)C)c1 (stereo not drawn)	50µM	.	.	.	.
Cc1ccc(-n2cc(C(=O)Oc3ccc(F)cc3)c3ccccc3c2=O)cc1	35µM	/	.	/	/
Cc1sc2c3ccsc3ccc2[n+]1C	.	.	8.91µM	.	.
COc1ccc(Cl)cc1NC(=O)Cn1cnc2sc(C)c(S(=O)(=O)N3CCN(c4ccccc4OC)CC3)c2c1=O	.	/	.	/	/
CC(=O)c1ccc(NC(=O)c2noc(C(C)C)c2[N+](=O)[O-])cc1	.	.	.	.	.
COc1ccc(/C=N/n2c(-c3n[nH]c4c3CCC4)n[nH]c2=S)cc1	.	.	?	.	.
CC(=O)c1ccc(NC(=O)CC2Nc3cccc4cccc(c34)NC2=O)cc1 (stereo not drawn)	17.8µM	.	.	.	.
Cc1cc(C)c2ccc(C)[n+]([O-])c2c1O	13µM	.	.	.	.
Cc1ccc(OCC(=O)OC2=C(C(=O)c3ccccc3)N(C)S(=O)(=O)c3ccccc32)cc1	32µM	/	.	/	/
CCOc1ccc(NC(=O)c2ccccn2)cc1	.	13µM	.	?	.
Cc1cc(C)nc(Sc2ncnc(N)c2[N+](=O)[O-])n1	3.98µM	.	.	.	.
CN(Cc1ccco1)C(=O)Cn1cc(S(=O)(=O)N2CCCC2)c(S(=O)(=O)N2CCCC2)c1	35.5µM	.	.	.	.
CCCCNC(=O)CN1CCN(c2ccc(NC(=O)c3ccc(OC)cc3)cc2C(=O)O)CC1	.	/	.	/	/
CNC[C@H](O)c1ccc(OC(=O)C(C)(C)C)c(OC(=O)C(C)(C)C)c1	/	/	.	/	/
SMILES	Sm TGR block	LmPK inh	TbPYK inhibitor	RE007 growth inh	AMA1-RON2 inh
O=[N+]([O-])c1ccc(/C=[N+](\[O-])[C@@H]2CCCC[C@@H]2/[N+]([O-])=C/c2ccc([N+](=O)[O-])o2)o1	3.5µM	.	.	.	.
CC(C)(C)c1ccc(C(=O)Nc2ccc(NC(=O)c3ccc(Cl)c(Cl)c3)cc2)cc1	.	/	.	/	/
COc1ccc(/C=C2\CCc3c2nc2ccccc2c3C(=O)O)cc1OC	.	.	.	.	.
O=C(N/C(=C\c1ccc([N+](=O)[O-])cc1)C(=O)N1CCCCC1)c1ccccc1	.	.	.	.	.
COc1cc(C(=O)NCCCc2nc3ccccc3n2CC(C)C)cc(OC)c1OC	.	/	.	/	/
COc1ccc(C(=O)Nc2ccc3c(c2)nc2n3CCSC2)cc1	.	.	.	.	.
COc1ccc(OC)c(NC(=O)c2cc3cc(C)ccc3n2C)c1	.	/	.	/	/
